Assay outcomes as filed in PubChem.
This is a sample that favours compounds with a hit; in the whole collection about 2.2% have one here.
MEKK2mut PB1 HTS: MEK5 binding signal on mutant MEKK2 PB1, primary screen, biochemical, multiplex bead flow cytometry, Alexa488-MEK5. Alexa488-MEK5 binding to MEKK2 mutant. percent response, % at 10 µM. 290,000 compounds, 0.35% hits. AID 1530, 2009; in the data active = percent response above about 24%, passing the limit was not always enough
MEKK2 WT-MEK5: modulators of MEK5 binding to wildtype MEKK2, primary screen, biochemical, multiplex bead flow cytometry, Alexa488-MEK5 | Mitogen-activated protein kinase kinase kinase 2 (Homo sapiens), Q9Y2U5 | Alexa488-MEK5 binding to MEKK2 WT; actives lie on both sides | binding response (% of control), % at 10 µM | 290,000 compounds, 1.1% hits | AID 1531, 2009; in the data active = binding response below about 67% or above about 130%
MEKK3 PB1 HTS: modulators of MEKK3-MEK5 PB1 binding, primary screen, biochemical, wildtype MEKK3, multiplex bead flow cytometry, Alexa488-MEK5 | 290,000 compounds, 1.4% hits | binding response (% of control), % at 10 µM | Mitogen-activated protein kinase kinase kinase 3 (Homo sapiens), Q99759 | bead-based flow cytometry, Alexa488-MEK5 binding to MEKK3; actives lie on both sides; 0 = blocked by unlabeled MEK5, 100 = vehicle;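 active = binding response more than 3 SD above or below the average of its plate-row segment, actives on both sides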;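 also: Alexa488 bead fluorescence after subtracting the streptavidin-only scavenger bead signal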
VLA-4 inh: inhibition in human VLA-4 binding assay, primary screen, VLA-4 allosteric modulator project, MLPCN library, flow cytometry, VLA-4 expressing cells; ligand binding flow cytometry; inhibition, % (about 7 µM as worked out from the volumes in the protocol); Integrin alpha-4 (Homo sapiens), P13612; 330,000 compounds, 0.2% hits; in the data active = inhibition above about 50%
Target sequence (P13612 whole entry, looked up): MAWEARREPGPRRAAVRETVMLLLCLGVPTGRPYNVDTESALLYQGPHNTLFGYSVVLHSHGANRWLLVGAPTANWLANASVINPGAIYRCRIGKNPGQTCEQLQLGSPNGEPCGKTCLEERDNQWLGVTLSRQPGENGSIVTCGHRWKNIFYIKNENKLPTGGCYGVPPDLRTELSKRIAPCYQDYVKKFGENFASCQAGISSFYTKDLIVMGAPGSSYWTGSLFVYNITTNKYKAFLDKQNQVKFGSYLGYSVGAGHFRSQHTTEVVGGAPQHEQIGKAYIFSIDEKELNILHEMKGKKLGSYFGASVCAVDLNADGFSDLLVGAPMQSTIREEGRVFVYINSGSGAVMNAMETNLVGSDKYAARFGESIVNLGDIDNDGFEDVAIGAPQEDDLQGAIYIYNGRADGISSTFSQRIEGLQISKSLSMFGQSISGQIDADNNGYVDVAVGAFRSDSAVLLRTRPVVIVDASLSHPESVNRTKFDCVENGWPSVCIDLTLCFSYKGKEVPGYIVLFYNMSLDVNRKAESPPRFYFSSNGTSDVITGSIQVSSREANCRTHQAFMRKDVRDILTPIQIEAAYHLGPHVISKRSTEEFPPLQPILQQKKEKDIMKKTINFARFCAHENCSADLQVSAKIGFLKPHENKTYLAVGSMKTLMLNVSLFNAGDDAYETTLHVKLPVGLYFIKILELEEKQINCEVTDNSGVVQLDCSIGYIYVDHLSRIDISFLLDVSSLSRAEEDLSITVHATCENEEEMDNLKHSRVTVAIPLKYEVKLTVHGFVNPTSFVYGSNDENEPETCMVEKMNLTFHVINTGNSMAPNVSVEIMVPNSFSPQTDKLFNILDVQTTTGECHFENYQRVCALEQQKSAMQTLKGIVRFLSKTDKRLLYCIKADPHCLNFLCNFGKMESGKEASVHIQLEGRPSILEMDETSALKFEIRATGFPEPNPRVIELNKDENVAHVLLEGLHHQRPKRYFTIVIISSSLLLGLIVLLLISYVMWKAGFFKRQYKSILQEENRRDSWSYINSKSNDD
MEKK2wt confirm: modulators of MEK5 binding to wildtype MEKK2, confirmation, biochemical, single concentration, multiplex bead flow cytometry. Alexa488-MEK5 binding to MEKK2 WT; actives lie on both sides. AID 1892, 2009. 5,900 compounds, 2.4% hits. shares compounds with MEKK3 PB1 HTS. binding response (% of control), % at 10 µM; in the data active = binding response below about 16% or above about 210%; inactive = in between
MEKK2mut-MEK5: mutant MEKK2 PB1-MEK5 binding signal retest – biochemical, single concentration, multiplex bead flow cytometry, confirmation; AID 1893, 2009; shares compounds with MEKK3 PB1 HTS; Alexa488-MEK5 binding to MEKK2 mutant; 5,900 compounds, 2% hits; percent response, % at 10 µM; in the data active = percent response mostly above about 71%, no sharp cut-off; inactive = mostly below about 38%;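 also: higher means compound restores mutant binding toward wildtype level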
MEKK3 confirm: MEKK3 wild-type PB1 binding to MEK5, inhibitors, confirmation, biochemical, bead multiplex flow cytometry, single concentration, wildtype | shares compounds with MEKK3 PB1 HTS | Alexa488-MEK5 binding to MEKK3; active compounds read low | binding response (% of control), % at 10 µM | 5,900 compounds, 1.8% hits;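 active = binding response below 72% of control, or above a set upper limit, though filed actives all read lower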;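 also: 100% = DMSO only wells and 0% = binding blocked by excess unlabeled MEK5; lower values mean stronger disruption of MEK5 binding to MEKK3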
* hit, by the source's call; x = not tested or not shown; [ ] = remark or other dose.

SMILES	MEKK2mut PB1 HTS	MEKK2 WT-MEK5	MEKK3 PB1 HTS	VLA-4 inh	MEKK2wt confirm	MEKK2mut-MEK5	MEKK3 confirm
Cc1ccc2sc(N(CCCN(C)C)C(=O)CN3C(=O)c4ccccc4C3=O)nc2c1C	33	150*	106	11	132	13	101
Cc1cc2cc(CNC(=O)c3ccc(Br)o3)ccc2n1C	-3	45*[inhibitor]	66*[inhibitor]	-13	50	-20	75
N#Cc1nc(Cl)c(Cl)c(NN)c1Cl	-5	96	102	4	x	x	x
CC(C)N1C(=O)C(=O)N(CC(=O)N(C)c2ccccc2)C1=O	x	x	x	9	x	x	x
CNC[C@@H](Cc1ccccc1)NC[C@@H](CC1CCCCC1)NCCCc1ccccc1	44*	244*	115	x	163	37	99
O=C(/C(=N\Nc1ccccc1)Sc1nnnn1-c1ccccc1)c1ccccc1	-1	106	138*	-9	99	-5	102
COc1ccc(Nc2nc(-c3cccc([N+](=O)[O-])c3)nc3ccccc23)cc1	3	141*	126	0	107	-1	102
CN1C(=O)CSC1=NC12CC3CC(CC(C3)C1)C2	-17	30*[inhibitor]	20*[inhibitor]	10	107	2	107
CSCCCNC(=S)N1CCN(c2ccc(C(C)=O)cc2)CC1	-45	6.0*[inhibitor]	5.0*[inhibitor]	8	100	-5	99
O=C(NCc1ccccc1)C1CCC(CNc2c(N3CCCCC3)c(=O)c2=O)CC1 (configuration not stated)	-7	77	70*[inhibitor]	-11	102	2	103
COc1ccccc1NS(=O)(=O)c1cc(C(=O)NCCC(C)C)ccc1F	-3	88	98	12	x	x	x
Cc1ccc(CNC(=O)C(=O)NCC2OCCN2C(=O)c2cccs2)cc1 (configuration not stated)	0	103	135*	12	104	2	105
COc1ccc(C)cc1S(=O)(=O)N1CCN(C/C=C/c2ccccc2)CC1	x	x	x	0	x	x	x
COc1ccc(C(C(=O)NCC2CCCO2)N(C(=O)c2snc(C(N)=O)c2N)c2ccc(C)cc2)cc1OC (configuration not stated)	12	100	104	x	x	x	x
NC(N)=N/N=C/c1ccc(Cl)cc1Cl	42	155*	129*	24	122	18	108
COc1ccc(NC(=O)CSCC(=O)N2c3ccccc3CCc3ccccc32)cc1	-1	100	148*	3	101	-1	99
Cc1ccc(-c2nc3ccccc3o2)cc1NC(=O)c1ccc2c(c1)OCO2	-2	97	97	-22	x	x	x
COc1ccc(/C=N/Nc2cc(C)nc3c(C)cccc23)cc1	71*	279*	116	9	197	45	104
CC1CCN(c2nc(/C=C/c3ccccc3)nc3ccccc23)CC1	6	112	101	5	x	x	x
COc1ccc(C2=C/C(=C\c3ccc(OC(C)=O)cc3)C(=O)O2)cc1	1	104	102	-12	x	x	x
CC(=O)c1cc(-c2ccccc2)n(CCC(=O)NC(C)(C)C)c1C	-22	36*[inhibitor]	25*[inhibitor]	14	101	-1	100
COc1ccc(S(=O)(=O)NCCSc2ccccc2)cc1OC	1	97	99	-8	x	x	x
C=CCN(c1ccccc1)S(=O)(=O)c1cc2c(cc1C)NC(=O)CO2	-1	99	97	-1	x	x	x
CCCOc1ccc(C(=O)Nc2c[nH]c(=O)[nH]c2=O)cc1	5	110	103	16	x	x	x
O=C(O)c1ccc(N2C(=O)Nc3ccccc3N2O)cc1	4	104	104	-4	x	x	x
SMILES	MEKK2mut PB1 HTS	MEKK2 WT-MEK5	MEKK3 PB1 HTS	VLA-4 inh	MEKK2wt confirm	MEKK2mut-MEK5	MEKK3 confirm
Cc1nn(C(C)C(=O)NCc2ccccc2)c(C)c1[N+](=O)[O-] (configuration not stated)	3	105	104	2	x	x	x
CCn1c(=N)n(CC(=O)c2cccc([N+](=O)[O-])c2)c2ccccc21	-2	100	100	-2	x	x	x
C#CCOCCOCCOCCNc1nc(N2CCN(C(=O)[C@H]([C@@H](C)CC)n3cc([C@@H](N)Cc4ccc(O)cc4)nn3)CC2)nc(N2CCN(C(=O)[C@H](Cc3ccc(O)cc3)n3cc([C@@H](N)C(C)CC)nn3)CC2)n1 (some centres not stated)	58*	191*	109	-5	140	12	106
Cc1ccc(NC(=O)c2ccc(=O)[nH]c2)cc1S(=O)(=O)N1CCCCCC1	x	x	x	-2	x	x	x
CCc1ccc(OCC(=O)N/N=C(\C)c2ccc3c(c2)OCCO3)cc1	0	102	131*	1	104	-1	103
C=Cc1c(C)c2cc3[nH]c(cc4nc(cc5nc(cc1[nH]2)C(C)=C5CCC(=O)O)C(CCC(=O)O)=C4C)c(C)c3C=C	-8	60*[inhibitor]	88	0	69	-13	98
